Each structure is given as a SMILES string. Among all 310,000 compounds or so, about 11,000 (3.5%) were called active. Another 4% or so got no clear call; they are omitted. Calls follow the shape of the dose curve; as a rule, active = well fitted inhibition curve with a large enough effect; inconclusive = small, poorly fitted or top-dose-only effect, or another doubt; inactive = no such curve, though single readings can be large or run the other way. The full list was thinned out, with actives kept by preference.

47 compounds from PubChem BioAssay AID1490 (National Center for Advancing Translational Sciences (NCATS), 2009) can be followed below.
Potency is read from the fitted curve at half-maximal effect.

The target in this assay is 4'-phosphopantetheinyl transferase ffp (Bacillus subtilis) (UniProt Q9F4F7). The assay can be described thus: qHTS Assay for Inhibitors of Bacillus subtilis Sfp phosphopantetheinyl transferase (PPTase).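 Also: the enzyme is Sfp with the accession as filed and its product quenches rhodamine fluorescence.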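 As to largest response in the series, negative = inhibition: 0% = enzyme reaction without inhibitor and -100% = no enzyme wells.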 The conditions noted are these: Biochemical Sfp PPTase activity. From the text:
Assay Submitter: Michael Burkart, University of California, San Diego
Screening Center PI: Austin, C.P.
Screening Center: NIH Chemical Genomics Center [NCGC]
The covalent attachment of a phosphopantetheinyl (4'-PP) arm to a variety of synthases and other proteins is a key posttranslational protein modification. The 4'-PP is installed on the proteins post-translationally from coenzyme A (CoA) on a conserved serine residue by action of phosphopantetheinyl transferase (PPTase) enzymes. Phosphopantetheinylation is essential for synthase activity, and removal of the PPTase gene precludes natural product synthesis in microorganisms, or in the case of fatty acid biosynthesis, renders the organism unviable. PPTase enzymes belong to a distinct structural superfamily. Within bacteria, these enzymes are grouped into two classes based upon primary structure, the AcpS-Type and Sfp-Type PPTases.
Sfp-type PPTases, corresponding to an activator of surfactin production in Bacillus subtilis, are responsible for modifying type I polyketide and nonribosomal peptide synthases of prokaryotes. Sfp-type PPTases are responsible for the activation of a variety of pathogen-associated virulence factors. Among these compounds are toxins such as mycolactone from Mycobacterium ulcerans, siderophores such as vibriobactin from Vibrio cholerae or mycobactin from Mycobacterium tuberculosis, as well as the mycolic acids which form the waxy cell wall of Mycobacteria. The biosyntheses of these natural products are considered attractive targets for drug design.
In search of small molecule Sfp-PPTase inhibitors, a fluorescence quenching assay was developed for detection of Bacillus subtilis Sfp-PPTase enzymatic activity in a miniaturized high-throughput format. The consensus ybbr acceptor peptide […] was N-terminally labeled with Black Hole Quencher-2 (BHQ-2) and used in combination with rhodamine-labeled coenzyme A as a co-substrate.
Inhibition of Sfp-PPTase was detected by recording the fluorescence intensity change over a 30-minute reaction period at a 525 nm excitation and 598 nm emission. Reagents were supplied by Michael Burkart and Timothy Foley, University of California at San Diego.
This BioAssay deposition is for validation of the developed Sfp-PPtase assay.
Assay Buffer: 50 mM Hepes-Na pH 7.6, 10 mM MgCl2, 0.01% Nonidet P-40, and 0.01% BSA.
3 uL of Sfp-PPTase enzyme (final concentration 15 nM) and 1 uL of substrate mixture (final concentration for rhodamine-CoA and BHQ-2-YbbR 5 uM and 12.5 uM, respectively) dispensed in columns 1, 2, 5 - 48. Columns 1 and 2 used to generate neutral control (uninhibited reaction)
Three uL of reagents, consisting of buffer (in columns 3 and 4 as negative control) and Sfp-PPTase (in columns 1, 2, 5 - 48) were dispensed into 1,536-well Greiner black solid bottom plate. Compounds (23 nL) were transferred via Kalypsys pintool equipped with 1,536-pin array. The plate was incubated for 15 min at room temperature, followed by the addition of 1 uL substrate to start the reaction. The plate was then centrifuged at 1000 rpm for 15 seconds, and the fluorescence intensity recorded on a ViewLux High-throughput CCD imager (Perkin-Elmer) using standard BODIPY optics (525 nm excitation and 598 nm emission). The plate was then incubated for 30 minutes, and a second read on the ViewLux was performed. The fluorescence intensity difference over the 30-minute period was used to calculate the respective reaction rate for each well.
(In general: qHTS replaces the single test concentration by a dilution series.)
`O=S(O)S(=O)(=O)O`: the largest response in the series, negative = inhibition is 7.74% (inactive).

Take `COc1cccc(NC(=O)CN(C)C(=O)c2ccccc2CCc2ccccc2)c1`: the largest response in the series, negative = inhibition was 4.61% (inactive).

Regarding `CCOC(=O)Cc1csc(NC(=O)CSc2nc(C)cc(=O)[nH]2)n1`, the Potency was 17.8 µM (active).

With `Cc1cc(-c2ccc(S(=O)(=O)N3CCc4ccccc4C3)s2)on1`, the largest response in the series, negative = inhibition was 12.5% (inactive).

On to `Cc1ccc(-c2n[nH]c(=S)n2/N=C/c2cc3c(cc2[N+](=O)[O-])OCO3)cc1`, for which the largest response in the series, negative = inhibition was -22.6% (inactive).

Turning to `O=C(CN(Cc1ccc(Br)cc1)S(=O)(=O)c1ccccc1)NCc1ccncc1`, the largest response in the series, negative = inhibition was -4.2% (inactive).

Turning to `Nc1ncn(C2OC(CO)C(O)C2O)c(=O)n1` (configuration not stated), the largest response in the series, negative = inhibition was 21.6% (inactive).

Turning to `O=C(O)CN1c2cccc3cccc(c23)S1(=O)=O`, the largest response in the series, negative = inhibition is -16.8% (inactive).

Regarding `COc1cc2c(cc1OC)CN(C(=O)c1cc(S(=O)(=O)N3CCCCC3)ccc1Cl)CC2`, the largest response in the series, negative = inhibition is 8.46% (inactive).

Regarding `CN(CCNC(=O)c1cc2c(-c3ccccc3F)nn(C)c2s1)C1CCCCC1`, the largest response in the series, negative = inhibition was 5.98% (inactive).

With `Cc1nn(C)c(Oc2ccccc2)c1[N+](=O)[O-]`, the largest response in the series, negative = inhibition is 4.16% (inactive).

`Cc1ccc(C(=O)O)cc1NC(=O)c1ccc(Cn2nc(C)c(Cl)c2C)o1`: the Potency was 56.2 µM (active).

As to `CCOc1ccc(CN(C)C(=O)c2ccc(=O)[nH]c2)cc1`, the largest response in the series, negative = inhibition was 8.69% (inactive).

Take `COc1ccc(/C=C/C(=O)N2CCCC2)cc1OC`: the largest response in the series, negative = inhibition was -0.604% (inactive).

On to `O=C(CSc1ccc(-c2ccco2)nn1)NCc1ccc2c(c1)OCO2`, for which the Potency is 50.1 µM (active).

Take `CCCCOP(=O)(c1ccc(N(C)C)cc1)C(O)c1cc(OC)ccc1OC` (configuration not stated): the largest response in the series, negative = inhibition is 4.86% (inactive).

Consider `COc1ccc(CN2CCNC(=O)C2CC(=O)NCc2cn[nH]c2-c2ccccc2)c(F)c1` (configuration not stated), for which the largest response in the series, negative = inhibition was 15.4% (inactive).

As to `O=[N+]([O-])c1ccccc1NCc1ccc(Cl)cc1`, the largest response in the series, negative = inhibition was -18.2% (inactive).

In the case of `NS(=O)(=O)c1ccc(CNC(=O)c2cccc(Oc3ccccc3)c2)cc1`, the largest response in the series, negative = inhibition is 5.75% (inactive).

On to `Cc1cc(=O)[nH]c(S)c1C#N`, for which the Potency is 2.24 µM (active).

On to `Fc1ccc(/C=N/n2c(COc3ccccc3)n[nH]c2=S)cc1`, for which the Potency was 56.2 µM (active).

With `CNC(=S)NNC(=O)c1oc2nc(-c3ccccc3)cc(-c3ccco3)c2c1N`, the Potency was 12.6 µM (active).

Consider `COc1ccc(N2CCN(c3ccc([N+](=O)[O-])cc3Cl)CC2)cc1`, for which the largest response in the series, negative = inhibition is 2.35% (inactive).

Regarding `CC(C)(C)c1cc(=O)n2c(nc3ccccc32)[nH]1`, the largest response in the series, negative = inhibition was 30.5% (inactive).

As to `COc1ccc(N2CCN(C(=O)CSc3nc4cc(OC)c(OC)cc4cc3C#N)CC2)cc1`, the Potency is 63.1 µM (active).

Consider `Cc1ccc(Nc2ccccc2N)cc1`, for which the largest response in the series, negative = inhibition is -23.1% (inactive).

With `O=C1NC(c2ccncc2)Nc2sc3c(c21)CCCC3` (configuration not stated), the Potency was 35.5 µM (active).

For the compound `O=C(CN1CCCC1)Nc1sc2c(c1C(=O)Nc1ccccc1)CCCC2`, the largest response in the series, negative = inhibition was -1.37% (inactive).

For `O=c1cc(-c2ccc(O)c(O)c2)oc2cccc(O)c12`, the largest response in the series, negative = inhibition was -4.56% (inactive).

Regarding `Cc1ccc(C2Nc3cccc4cccc(c34)N2)cc1`, the largest response in the series, negative = inhibition was -26.1% (inactive).

For the compound `CC1CC(C)CN(CCCNC(=O)Cn2ncc3c([nH]c4ccccc43)c2=O)C1` (configuration not stated), the largest response in the series, negative = inhibition was 5.5% (inactive).

For `COc1ccccc1N1CCN(C(=O)CCS(=O)(=O)c2ccc3c(c2)NC(=O)C(C)S3)CC1` (configuration not stated), the largest response in the series, negative = inhibition was 0.999% (inactive).

Turning to `Cc1ccc(S(=O)(=O)c2c[nH]c3ccc(C)cc3c2=O)cc1`, the largest response in the series, negative = inhibition is 18.3% (inactive).

Regarding `CC(=O)c1ccc(S(=O)(=O)NCc2nnnn2-c2ccccc2)cc1`, the largest response in the series, negative = inhibition was 25.6% (inactive).

`Cc1ccc2sc(N(CCN(C)C)C(=O)/C=C/c3cccs3)nc2c1C`: the largest response in the series, negative = inhibition is 4.98% (inactive).

As to `CC(=O)Nc1ccc(S(=O)(=O)NC2Cc3ccccc3C2)cc1`, the largest response in the series, negative = inhibition is 10.7% (inactive).

`COc1ccc(-n2cnnc2SCC(=O)Nc2cccc(S(N)(=O)=O)c2)cc1`: the largest response in the series, negative = inhibition was 3.4% (inactive).

Consider `CCOC(=O)c1sc2nc(CSc3ccccc3)[nH]c(=O)c2c1C`, for which the largest response in the series, negative = inhibition is 1.58% (inactive).

With `Cc1ccccc1/C=C\c1nc(O)c([N+](=O)[O-])c(=O)[nH]1`, the largest response in the series, negative = inhibition is 2.6% (inactive).

For `NS(=O)(=O)c1ccccc1NC(=O)c1c(O)c2ccccc2[nH]c1=O`, the largest response in the series, negative = inhibition was -6.41% (inactive).

With `COc1ccc2[nH]cc(CCN3C(=O)c4ccc(C(=O)O)cc4C3=O)c2c1`, the largest response in the series, negative = inhibition was 20.2% (inactive).

On to `Cc1ccc(Nc2nc(-c3sc(NC(=O)c4ccccc4)nc3C)cs2)cc1`, for which the largest response in the series, negative = inhibition was 0.727% (inactive).

As to `COc1cccc(NC(=O)C/C(C)=N/NC(=O)C2CCCCC2)c1`, the largest response in the series, negative = inhibition is 9.15% (inactive).

For the compound `CC(C)Sc1nnc([C@H](Cc2ccccc2)NC(=O)OC(C)(C)C)o1`, the Potency was 50.1 µM (active).

For the compound `CC1C(=O)Nc2ccccc2N1C(=O)c1ccc(F)cc1F` (configuration not stated), the largest response in the series, negative = inhibition was 9.39% (inactive).

As to `COC(=O)CCc1ccccc1S(=O)(=O)N(CCC(=O)OC)Cc1ccccc1`, the largest response in the series, negative = inhibition was -14.7% (inactive).

In the case of `CCOc1cc(C)ccc1OCc1nnc(SCC(=O)Nc2cccc(C(=O)O)c2)n1-c1ccccc1`, the largest response in the series, negative = inhibition was 22.3% (inactive).
